The campaign covered roughly 31,000 sequences. About 1,400 (4.5%) were called active. The sample as a whole holds a higher share of actives than the screen did. Unmarked numbers belong to inactive results.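 How the source made its calls: active means median seed-adjusted z-score above 1 or below -1; inactive means the rest.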

A short description of this assay: Novel Modifiers of Survival Motor Neuron (SMN) Protein: Gene Identification via Genome-wide siRNA Screen.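 Further: luminescence tracks full-length SMN protein made from the SMN2 reporter.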 The conditions noted are these: HEK293T SMN2-luciferase reporter, siRNA knockdown, 72 h; actives lie on both sides. Put shortly: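 Genome-wide siRNA screen (10418 genes, 3 siRNAs each, 1 pmol per well) by reverse transfection in HEK293T cells stably carrying an SMN2-luciferase reporter; luminescence after 72 hours, normalized to negative-control siRNA, log10-transformed, MAD-scored.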
For orientation: Reporter assays use an easily measured gene product as a stand-in for the process of interest.
For the sequence GAACCUCGUUUCGAAAUUUTT against RIOK2, the median seed-adjusted z-score is -0.16.

Take CAUCUUAAGUGUUUUACAUTT against LMO4: the median seed-adjusted z-score is -0.067.

Regarding GAAAGAUGUUGGGAAUAAATT against ST6GAL2, the median seed-adjusted z-score was 0.054.

For the sequence CAGGCAAAGUUCGACAGUATT against HEPH, the median seed-adjusted z-score is -0.293.

In the case of GUUAAUCACAUACACCAAATT against GPR22, the median seed-adjusted z-score is 0.705.

For the sequence CCACCGAGCUAACAUCUGATT against MFAP3L, the median seed-adjusted z-score was 1.03 (active).

For GGACCACGAUGAUCAUUGATT against CRMP1, the median seed-adjusted z-score was -0.354.

Consider AGAAUGACAGGGUCCAGAATT against OGFR, for which the median seed-adjusted z-score was -0.565.

Regarding AGGCCUAUAUUGAAGGAGATT against DGKG, the median seed-adjusted z-score is 0.227.

Regarding GGUGGAUGGUAAUAAGGAATT against CTPS2, the median seed-adjusted z-score was 1.08 (active).

Regarding GCAGUUCCAUGGUACACCATT against ASAH1, the median seed-adjusted z-score was 0.421.

For CGGUCAUGCUGAUCACCUUTT against GPR119, the median seed-adjusted z-score was -0.382.

Consider CGCCCAUUCUUCAAUGUCATT against SIAH1, for which the median seed-adjusted z-score was 1.5 (active).

As to CAAGAACUACAGAUUCGUATT against PPP1R13B, the median seed-adjusted z-score is 0.0943.

Take CAACAACCUUACACGAGUATT against LRIG2: the median seed-adjusted z-score was 0.386.

Take UGAGCAGUGAGAACCCAUATT against PEAR1: the median seed-adjusted z-score was 0.071.

On to ACUGGGCUCUCUUUACCUATT against DBNL, for which the median seed-adjusted z-score is 0.398.

For the sequence AGAUUUAUCUUGAAGCUGATT against ARL4D, the median seed-adjusted z-score is -0.523.

As for GGUGUUGUUUCAUCGUUUUTT against CCNL1, the median seed-adjusted z-score is -1.26 (active).

In the case of CCAGUACCAAAGUUGAUAATT against RB1, the median seed-adjusted z-score was 0.49.

In the case of GAACAACACCAACAUAAGATT against SMOC1, the median seed-adjusted z-score was 0.0453.

GGAACAUUCCUGUGCAACATT against MTMR3: the median seed-adjusted z-score is 0.281.

As for GGAGAUAAGAGAUCAUAUUTT against OXNAD1, the median seed-adjusted z-score was 0.36.

Consider ACCUCGGACUGGUACAUGATT against SLC38A3, for which the median seed-adjusted z-score is -0.177.

CUAUGGACUUCAUCGCUUUTT against EEF1E1: the median seed-adjusted z-score was -1.45 (active).

With CAGUCCUACAGGUUCAUCATT against PIP5K1C, the median seed-adjusted z-score is -0.13.

As to CGACUACAUGUUCAAGAUUTT against RAB3A, the median seed-adjusted z-score was -0.0787.

As for GAGUCCCAUUUACAGCUAUTT against PFTK2, the median seed-adjusted z-score is -1.16 (active).

As to GGAUAGUAUGAAUGAUCAATT against SRP54, the median seed-adjusted z-score is 0.203.

As to GCAGCACGAAGGAUACUGATT against ABCA4, the median seed-adjusted z-score was -1.09 (active).

(Values after PubChem BioAssay AID1347426 (Functional Genomics Laboratory (NCATS/FGL), 2020).)
